A short description of test [1]: qHTS assay to test for compound auto fluorescence at 535 nm (green) in HEK293 cells (AID 720680). A general note: Quantitative high-throughput screening tests each substance at several concentrations.
Test [2] can be described thus: qHTS assay to test for compound auto fluorescence at 460 nm (blue) in HEK293 cell free culture (AID 720681). In short, it runs like this: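 Blue fluorescence (Ex 405/Em 460 nm, triamterene-equivalent) was read immediately after pin transfer of compound or DMSO into medium (DMEM, 10% FBS) without cells.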
Test [3] is described as follows: qHTS assay to test for compound auto fluorescence at 535 nm (green) in HEK293 cell free culture (AID 720682). In short, it runs like this: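 Green-label autofluorescence (485 nm excitation, 535 nm emission) measured on compound added to cell-free culture medium (DMEM, 10% FBS). Output is expressed relative to fluorescein.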
Test [4] in a line: qHTS assay to test for compound auto fluorescence at 590 nm (red) in HEK293 cell free culture (AID 720683). In short, it runs like this:
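Red-channel autofluorescence of compounds in culture medium (DMEM, 10% FBS), no cells, measured at 540/590 nm. Rose Bengal sodium is the reference fluorophore for equivalence.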

A short description of test [5]: qHTS assay to test for compound auto fluorescence at 590 nm (red) in HepG2 cell free culture (AID 720684). In outline: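 No cells present: MEM + 10% FBS only. Compound pinned in, red label read (540/590 nm). Activity = fluorescence equivalent to Rose Bengal sodium.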
A short description of test [6]: qHTS assay to test for compound auto fluorescence at 460 nm (blue) in HepG2 cell free culture (AID 720685). In outline:
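Cell-free plates of MEM plus 10% FBS received 23 nL compound or DMSO vehicle; blue-channel (405/460 nm) intensity scored against triamterene as reference fluorophore.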

The nature of test [7]: qHTS assay to test for compound auto fluorescence at 460 nm (blue) in HepG2 cells (AID 720687). In outline: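 Blue-channel autofluorescence (Ex/Em 405/460 nm, triamterene-equivalent) was measured after 1 hr compound exposure at 37 C, 5% CO2. Cells were HepG2, plated overnight at 37 C in MEM plus 10% FBS.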
Test [8] concerns the target Glucocorticoid receptor (Homo sapiens) (UniProt P04150). Description: qHTS assay to identify small molecule agonists of the glucocorticoid receptor (GR) signaling pathway (AID 720691; active = well fitted activation curve with a large enough effect in the signal ratio in the repeat runs, not every such curve was filed as active; inconclusive = weak or mixed curves, or effect the other way; inactive = no such curve, though single readings can be large or run the other way; the % refers to the signal ratio; note: potency is the fitted concentration of half-maximal effect). To be noted: GR-bla HeLa, beta-lactamase reporter ratio, 18 h; activation: at 62.4 µM (top of the series). In short, it runs like this:
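Steps: seed GR-bla HeLa cells, incubate 4 h at 37 C/5% CO2; pin-transfer DMSO-dissolved compounds; incubate 18 h at 37 C; add LiveBLAzer B/G FRET substrate; after 2 h at room temperature, measure fluorescence.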

Test [9] shares this target. The experiment in a line: qHTS assay to identify small molecule antagonists of the glucocorticoid receptor (GR) signaling pathway (AID 720692; active = well fitted inhibition curve with a large enough effect in the signal ratio in the repeat runs, not every such curve was filed as active; inconclusive = weak or mixed curves, or effect the other way; inactive = no such curve, though single readings can be large or run the other way; the % refers to the signal ratio; note: potency is the fitted concentration of half-maximal effect). In outline:
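Antagonism was scored as loss of dexamethasone-driven (5 nM final) reporter signal in HeLa cells bearing a glucocorticoid response element–beta-lactamase construct, after 18 h compound exposure at 37 C and 2 h FRET substrate loading.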

Test [10] is described as follows: qHTS assay to identify small molecule antagonists of the glucocorticoid receptor (GR) signaling pathway - cell viability counter screen (AID 720693). Note: nearly all actives have a fitted effect of over 55% in size. Note: potency is the fitted concentration of half-maximal effect.
Test [11] is described as follows: qHTS assay for identifying genotoxic compounds that show differential cytotoxicity against isogenic chicken DT40 cell lines with known DNA damage response pathways - wild type cell line (AID 743012). Note: nearly all actives have a fitted effect of over 60% in size. Note: potency is the fitted concentration of half-maximal effect. In outline:
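Cytotoxicity in repair-proficient parental chicken DT40 cells serves as the comparator for Rad54/Ku70- and Rev3-deficient lines. Cells were exposed to compounds for 40 h at 37 C/5% CO2, and ATP-based luminescence (CellTiter-Glo) measured viability.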

Test [12] can be described thus: qHTS assay to identify small molecule antagonists of the androgen receptor (AR) signaling pathway - cell viability counter screen (AID 743033; note: nearly all actives have a fitted effect of over 45% in size).
The target in test [13] is Androgen receptor (Homo sapiens) (UniProt P10275). The experiment in a line: qHTS assay to identify small molecule agonists of the androgen receptor (AR) signaling pathway (AID 743036; active = well fitted activation curve with a large enough effect in the signal ratio in the repeat runs, with a control signal flat, not every such curve was filed as active; inconclusive = weak or mixed curves, or effect the other way; inactive = no such curve, though single readings can be large or run the other way; the % refers to the signal ratio). In outline:
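AR-UAS-bla HEK293 cells, plated 4 h before dosing, were treated with compound for 16 h at 37C. beta-Lactamase reporter read after 2 h with LiveBLAzer B/G FRET substrate at room temperature.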

Test [14] has the same target. The experiment in a line: qHTS assay to identify small molecule agonists of the androgen receptor (AR) signaling pathway using the MDA cell line (AID 743040; note: nearly all actives have a fitted effect of over 20% in size). In short, it runs like this:
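Stable MMTV-luciferase reporter in MDA-kb2 cells; note the promoter carries GR as well as AR response elements. 16 h compound treatment, 37C, 0% CO2; ONE-Glo luminescence endpoint.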

Test [15] has the same target. Description: qHTS assay to identify small molecule antagonists of the androgen receptor (AR) signaling pathway using the MDA cell line (AID 743042; note: nearly all actives have a fitted effect of over 55% in size). In short, it runs like this: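 Antagonist mode: compounds plus R1881 agonist added to MDA-kb2 AR-luc cells, incubated 16 h at 37C. Luciferase reporter luminescence quantified, with multiplexed CellTiter-Fluor readout for cell viability.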

A short description of test [16]: qHTS assay to test for compound auto fluorescence at 535 nm (green) in HepG2 cell free culture (AID 720686).
The nature of test [17]: qHTS assay for identifying genotoxic compounds that show differential cytotoxicity against isogenic chicken DT40 cell lines with known DNA damage response pathways - Rev3 mutant cell line (AID 743014). Note: nearly all actives have a fitted effect of over 55% in size. Note: potency is the fitted concentration of half-maximal effect.
Test [18] can be described thus: qHTS assay for identifying genotoxic compounds that show differential cytotoxicity against isogenic chicken DT40 cell lines with known DNA damage response pathways - Rad54/Ku70 mutant cell line (AID 743015). Note: nearly all actives have a fitted effect of over 60% in size. Note: potency is the fitted concentration of half-maximal effect.
A short description of test [19]: qHTS assay to identify small molecule antagonists of the androgen receptor (AR) signaling pathway using the MDA cell line - cell viability counter screen (AID 743041; note: nearly all actives have a fitted effect of over 45% in size). In outline:
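Using the breast carcinoma line MDA-kb2 AR-luc, test chemicals were co-incubated with R1881 for 16 h; CellTiter-Fluor reagent, added at 15.5 h, provided a fluorescence measure of live cells.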

Test [20] concerns the target Androgen receptor (Homo sapiens) (UniProt P10275). The experiment in a line: qHTS assay to identify small molecule antagonists of the androgen receptor (AR) signaling pathway (AID 743035; active = well fitted inhibition curve with a large enough effect in the signal ratio in the repeat runs, not every such curve was filed as active; inconclusive = weak or mixed curves, or effect the other way; inactive = no such curve, though single readings can be large or run the other way; the % refers to the signal ratio). In short, it runs like this:
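Steps: seed AR-UAS-bla GripTite HEK293 cells, incubate 4 h at 37C; pin in test compound, then add agonist R1881; incubate 16 h at 37C; add LiveBLAzer B/G FRET substrate, 2 h at room temperature; read fluorescence.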

Consider five compounds from PubChem BioAssay (Tox21).

SMILES strings stand for the structures. Active and inactive are the calls of the source. Unless noted, calls come from the whole dose curve; as a rule, active = well fitted curve in the direction sought with a large enough effect in the repeat runs; inconclusive = weak or mixed curves; inactive = no such curve, though single readings can be large; an effect the other way counts as inactive or inconclusive.

Sequence of Glucocorticoid receptor (Homo sapiens) (P04150 whole entry, looked up): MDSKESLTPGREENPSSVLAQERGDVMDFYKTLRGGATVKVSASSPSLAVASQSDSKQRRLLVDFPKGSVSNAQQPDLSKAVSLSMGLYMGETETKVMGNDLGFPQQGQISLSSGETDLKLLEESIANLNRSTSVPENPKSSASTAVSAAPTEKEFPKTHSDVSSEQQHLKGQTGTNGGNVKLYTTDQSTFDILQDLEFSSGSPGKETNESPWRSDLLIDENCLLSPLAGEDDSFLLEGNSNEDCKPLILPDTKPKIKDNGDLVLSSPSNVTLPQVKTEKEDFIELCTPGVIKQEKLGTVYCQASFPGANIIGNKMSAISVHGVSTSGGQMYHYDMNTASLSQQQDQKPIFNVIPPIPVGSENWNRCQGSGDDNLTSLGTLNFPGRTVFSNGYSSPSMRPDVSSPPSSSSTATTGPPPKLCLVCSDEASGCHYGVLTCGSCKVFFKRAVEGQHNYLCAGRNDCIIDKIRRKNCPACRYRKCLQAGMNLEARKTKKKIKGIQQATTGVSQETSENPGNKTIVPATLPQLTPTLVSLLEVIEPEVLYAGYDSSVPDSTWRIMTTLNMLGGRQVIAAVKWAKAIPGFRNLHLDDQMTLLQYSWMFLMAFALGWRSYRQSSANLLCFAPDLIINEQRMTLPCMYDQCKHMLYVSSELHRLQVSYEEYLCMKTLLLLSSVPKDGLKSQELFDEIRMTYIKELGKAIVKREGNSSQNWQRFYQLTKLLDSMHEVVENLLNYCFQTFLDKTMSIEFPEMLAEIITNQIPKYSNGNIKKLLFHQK
Sequence of Androgen receptor (Homo sapiens) (P10275 whole entry, looked up): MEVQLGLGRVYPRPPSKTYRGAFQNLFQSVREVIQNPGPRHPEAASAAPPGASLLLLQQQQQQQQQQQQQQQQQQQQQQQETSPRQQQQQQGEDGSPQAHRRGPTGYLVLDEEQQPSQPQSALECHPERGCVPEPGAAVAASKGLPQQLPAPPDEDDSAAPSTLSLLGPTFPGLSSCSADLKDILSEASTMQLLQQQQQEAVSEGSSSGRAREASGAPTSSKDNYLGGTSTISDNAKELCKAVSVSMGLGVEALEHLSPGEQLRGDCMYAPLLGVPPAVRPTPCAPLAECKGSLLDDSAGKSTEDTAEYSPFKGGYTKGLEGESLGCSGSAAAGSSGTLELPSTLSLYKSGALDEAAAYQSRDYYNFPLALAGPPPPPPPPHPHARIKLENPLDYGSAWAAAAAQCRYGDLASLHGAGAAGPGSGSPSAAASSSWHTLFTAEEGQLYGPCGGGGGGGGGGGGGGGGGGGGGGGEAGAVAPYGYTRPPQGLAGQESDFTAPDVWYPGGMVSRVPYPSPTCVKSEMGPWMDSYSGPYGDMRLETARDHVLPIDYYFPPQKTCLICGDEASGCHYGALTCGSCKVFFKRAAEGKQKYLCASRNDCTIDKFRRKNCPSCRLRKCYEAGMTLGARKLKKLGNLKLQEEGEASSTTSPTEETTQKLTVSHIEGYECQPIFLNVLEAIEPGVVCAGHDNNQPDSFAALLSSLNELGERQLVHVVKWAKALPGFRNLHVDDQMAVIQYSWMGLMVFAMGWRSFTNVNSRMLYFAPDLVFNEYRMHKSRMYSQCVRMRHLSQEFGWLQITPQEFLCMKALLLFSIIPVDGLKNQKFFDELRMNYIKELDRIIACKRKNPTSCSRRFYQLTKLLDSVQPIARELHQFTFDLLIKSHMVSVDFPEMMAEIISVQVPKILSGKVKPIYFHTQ

On to `COc1ccc(CCNCC(O)COc2cccc(C)c2)cc1OC` (stereo not drawn), for which the Potency entry in test [1], in [2], in test [3], in test [4], in test [5] and in test [8] was “inactive” in each case. In addition, the Potency entry in test [9], in test [10], in [12], in test [13], in test [14] and in test [15] was “inactive” throughout. The call in test [6] and in test [7] was inactive. Further, the Potency in [11] is 26.6 µM (active).

Turning to `CC[C@@]1(O)C[C@H](O[C@H]2C[C@H](N(C)C)[C@H](O[C@H]3C[C@H](O)[C@H](O[C@H]4CCC(=O)[C@H](C)O4)[C@H](C)O3)[C@H](C)O2)c2c(cc3c(c2O)C(=O)c2c(O)cccc2C3=O)[C@H]1C(=O)OC`, the Potency entry in test [1], in test [2], in test [3], in test [4], in test [5] and in [16] was “inactive” in each case. In addition, the compound was called inactive in [6]. Further, the Potency in test [8] is 10.7 µM [inconclusive] (active); in test [10], 2.39 µM (active); in [11], 0.0531 µM (active); in test [17], 0.0531 µM (active); in [18] it was 0.0422 µM (active).

Turning to `CC(=O)N[C@@H]([C@@H](O)[C@H](O)[C@H](O)CO)[C@@H](O)CC(=O)C(=O)O`, the Potency entry in test [1], in test [2], in [3], in test [4], in test [5] and in test [16] was “inactive” in each case. The Potency entry in [8], in test [9], in test [10], in [11], in [17] and in [18] was “inactive” each time. For the same compound, the Potency entry in test [12] and in test [19] was “inactive” each time. Moreover, the outcome in test [6] was inactive.

`CC(CCc1ccc(O)cc1)NCC(O)c1ccc(O)cc1` (stereo not drawn): the Potency result in [1], in [2], in test [3], in test [4], in test [5] and in test [16] was “inactive” each time. The Potency entry in test [10], in test [11], in [17], in [18], in [12] and in [20] was “inactive” each time. In addition, the Potency entry in test [13], in test [14], in test [19] and in test [15] was “inactive” in each case. Besides, the call in [6] was inactive.

Regarding `O=[N+]([O-])c1c(Cl)cccc1-c1c[nH]cc1Cl`, the Potency entry in [1], in test [2], in [3], in test [4], in test [5] and in test [8] was “inactive” in each case. In addition, the Potency result in [12] and in test [19] was “inactive” throughout. Further, the outcome in test [6] and in test [7] was inactive. Besides, the Potency in test [9] is 21.3 µM (active); in test [11], 18.8 µM (active); in [17] it was 23.7 µM (active); in [18], 26.6 µM (active).
